Values joined by “and” are separate entries in the source; they are usually repeats but may differ in a detail not shown here. Equal values may be shown once. Among all 5,500 compounds or so, about 2,000 (36%) were called active. Roughly 18% stayed inconclusive and do not appear here. Rule as the data show it: active = normalized growth mostly below about 0.91 (no sharp cut-off); inconclusive = no clear call, values can overlap the other calls; inactive = mostly above about 0.92. The list shows a part of the results.
Assay: chemical genetic growth profiling, strain panel (AID 1159580);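 also: tested at 20 µM; growth read once vehicle control cultures reached saturation at 30 °C; 1 = growth at the plate median or of vehicle wells; lower values mean less growth of the strain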
Details: S. cerevisiae deletion strains, growth OD

Measured: normalized growth

CCCCOc1ccc(OCCCN2CCOCC2)cc1
active: locus YAL021C, strain ccr4, stronger effect = lower value 0.829 | locus YAL026C, strain drs2, stronger effect = lower value 0.0964 | locus YBR021W, strain FUR4, stronger effect = lower value 1.16 [resistant] | locus YBR279W, strain paf1, stronger effect = lower value 0.918 | locus YDL035C, strain GPR1, stronger effect = lower value 0.855 | locus YDL134C, strain PPH21, stronger effect = lower value 0.823 | locus YDL192W, strain arf1, stronger effect = lower value 0.893 | locus YDR069C, strain doa4, stronger effect = lower value 0.883 | locus YDR101C, strain arx1, stronger effect = lower value 0.916 | locus YDR195W, strain ref2 1.21 [resistant] | locus YDR318W, strain mcm21, stronger effect = lower value 0.884 | locus YDR335W, strain msn5, stronger effect = lower value 0.904 | locus YDR388W, stronger effect = lower value 0.9 | locus YDR502C, strain sam2, stronger effect = lower value 0.872 | locus YER015W, strain faa2, stronger effect = lower value 0.925 | locus YER155C, strain BEM2 (second series), stronger effect = lower value 0.407 | locus YER167W, strain BCK2, stronger effect = lower value 0.838 | locus YFR010W, strain ubp6, stronger effect = lower value 0.884 | locus YGL086W, strain mad1, stronger effect = lower value 0.906 | locus YGL248W, strain PDE1, stronger effect = lower value 0.863 | locus YGR078C, strain PAC10, stronger effect = lower value 0.828 | locus YGR135W, strain pre9, stronger effect = lower value 0.784 | locus YGR229C, strain SMI1, stronger effect = lower value 0.598 | locus YGR252W, strain gcn5, stronger effect = lower value 0.588 | locus YHR013C, strain ard1, stronger effect = lower value 0.799 | locus YHR142W, strain chs7, stronger effect = lower value 0.817 | locus YIL066C, strain RNR3, stronger effect = lower value 0.719 | locus YJL129C, strain trk1, stronger effect = lower value 0.805 | locus YJL166W, strain qcr8, stronger effect = lower value 0.89 | locus YJL187C, strain SWE1 (second series), stronger effect = lower value 0.855
inactive: locus YAL013W, strain DEP1, stronger effect = lower value 0.994 | locus YAL030W, strain snc1, stronger effect = lower value 0.988 | locus YBL061C, strain skt5, stronger effect = lower value 0.955 | locus YBR009C, strain hhf1, stronger effect = lower value 0.96 | locus YBR023C, strain chs3, stronger effect = lower value 0.946 | locus YBR171W, strain sec66, stronger effect = lower value 0.942 | locus YBR229C, strain ROT2, stronger effect = lower value 1 | locus YBR231C, strain swc5, stronger effect = lower value 0.935 | locus YCL011C, strain gbp2, stronger effect = lower value 0.966 | locus YCL016C, strain dcc1, stronger effect = lower value 0.928 | locus YCL029C, strain bik1, stronger effect = lower value 0.938 | locus YCL069W, strain vba3, stronger effect = lower value 0.995 | locus YCR088W, strain abp1, stronger effect = lower value 0.997 | locus YDL005C, strain med2, stronger effect = lower value 1 | locus YDL040C, strain nat1, stronger effect = lower value 0.987 | locus YDL074C, strain BRE1, stronger effect = lower value 0.841 | locus YDL101C, strain DUN1, stronger effect = lower value 0.963 | locus YDL185W, strain tfp1, stronger effect = lower value 0.979 | locus YDR001C, strain nth1, stronger effect = lower value 0.983 | locus YDR137W, strain rgp1, stronger effect = lower value 0.913 | locus YDR150W, strain NUM1, stronger effect = lower value 0.984 | locus YDR159W, strain sac3, stronger effect = lower value 0.943 | locus YDR162C, strain NBP2, stronger effect = lower value 0.952 | locus YDR297W, strain sur2, stronger effect = lower value 0.968 | locus YDR334W, strain swr1, stronger effect = lower value 0.947 | locus YDR392W, strain spt3, stronger effect = lower value 0.868 | locus YEL003W, strain gim4, stronger effect = lower value 0.918 | locus YEL037C, strain rad23, stronger effect = lower value 0.98 | locus YEL061C, strain CIN8 (second series), stronger effect = lower value 0.973 | locus YEL061C, strain CIN8, stronger effect = lower value 0.931 | locus YER016W, strain bim1, stronger effect = lower value 0.983 | locus YER110C, stronger effect = lower value 0.922 | locus YER111C, strain swi4, stronger effect = lower value 0.962 | locus YER155C, strain BEM2, stronger effect = lower value 1.04 | locus YGL078C, strain dbp3, stronger effect = lower value 0.966 | locus YGL167C, strain pmr1, stronger effect = lower value 0.966 | locus YGL173C, strain kem1, stronger effect = lower value 0.929 | locus YGL227W, strain vid30, stronger effect = lower value 0.966 | locus YGL240W, strain doc1, stronger effect = lower value 0.965 | locus YGL253W, strain hxk2, stronger effect = lower value 0.94 | locus YHR027C, strain rpn1, stronger effect = lower value 0.953 | locus YHR079C, strain IRE1 (second series), stronger effect = lower value 0.93 | locus YHR079C, strain IRE1, stronger effect = lower value 0.979 | locus YHR094C, strain hxt1, stronger effect = lower value 0.997 | locus YHR129C, strain ARP1, stronger effect = lower value 0.99 | locus YHR200W, strain rpn10, stronger effect = lower value 0.961 | locus YIL073C, strain SPO22, stronger effect = lower value 0.804 | locus YIL125W, strain kgd1, stronger effect = lower value 1 | locus YIR030C, strain dcg1, stronger effect = lower value 0.976 | locus YJL092W, strain hpr5, stronger effect = lower value 0.992 | locus YJL095W, strain BCK1 (second series), stronger effect = lower value 0.962 | locus YJL115W, strain asf1, stronger effect = lower value 0.954 | locus YJL134W, strain LCB3, stronger effect = lower value 0.999 | locus YJL154C, strain vps35, stronger effect = lower value 0.995 | locus YJL164C, strain tpk1, stronger effect = lower value 0.918 | locus YJL168C, strain set2, stronger effect = lower value 0.976 | locus YJL187C, strain SWE1, stronger effect = lower value 0.957 | locus YJR043C, strain POL32, stronger effect = lower value 0.934 | locus YJR066W, strain TOR1, stronger effect = lower value 0.884
0.911 (active) and 0.965 (inactive): locus YHR030C, strain SLT2, stronger effect = lower value
0.653 (active) and 0.972 (inactive): locus YJL095W, strain BCK1, stronger effect = lower value

Source: PubChem BioAssay AID1159580 (chemical genetic matrix, 2015)
